Reference: PubChem BioAssay AID1159580 (chemical genetic matrix, 2015)
The whole screen tested about 5,500 compounds, of which about 2,000 (36%) were called active. Not shown: some 18% with an inconclusive outcome. This is one part of the list. Unmarked numbers belong to inactive results. Rule as the data show it: active = normalized growth mostly below about 0.91 (no sharp cut-off); inconclusive = no clear call, values can overlap the other calls; inactive = mostly above about 0.92.

Experiment: chemical genetic growth profiling, strain panel (AID 1159580);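 also: tested at 20 µM; growth read once vehicle control cultures reached saturation at 30 °C; 1 = growth at the plate median or of vehicle wells; lower values mean less growth of the strain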
Details: S. cerevisiae deletion strains, growth OD

CC(=O)c1cc(CC=C(C)C)c(O)c(CC=C(C)C)c1
normalized growth (locus YAL013W, strain DEP1, stronger effect = lower value): 0.924 | normalized growth (locus YAL021C, strain ccr4, stronger effect = lower value): 1 | normalized growth (locus YAL026C, strain drs2, stronger effect = lower value): 1.01 | normalized growth (locus YAL030W, strain snc1, stronger effect = lower value): 1.01 | normalized growth (locus YBL061C, strain skt5, stronger effect = lower value): 1 | normalized growth (locus YBR009C, strain hhf1, stronger effect = lower value): 1 | normalized growth (locus YBR021W, strain FUR4, stronger effect = lower value): 1.42 [resistant] (active) | normalized growth (locus YBR023C, strain chs3, stronger effect = lower value): 1 | normalized growth (locus YBR171W, strain sec66, stronger effect = lower value): 1.01 | normalized growth (locus YBR229C, strain ROT2, stronger effect = lower value): 0.989 | normalized growth (locus YBR231C, strain swc5, stronger effect = lower value): 1 | normalized growth (locus YBR279W, strain paf1, stronger effect = lower value): 1.02 | normalized growth (locus YCL011C, strain gbp2, stronger effect = lower value): 1.01 | normalized growth (locus YCL016C, strain dcc1, stronger effect = lower value): 1.01 | normalized growth (locus YCL029C, strain bik1, stronger effect = lower value): 0.96 | normalized growth (locus YCL061C, strain MRC1, stronger effect = lower value): 1.01 | normalized growth (locus YCL069W, strain vba3, stronger effect = lower value): 1 | normalized growth (locus YCR088W, strain abp1, stronger effect = lower value): 1 | normalized growth (locus YDL005C, strain med2, stronger effect = lower value): 1.02 | normalized growth (locus YDL035C, strain GPR1, stronger effect = lower value): 0.947 | normalized growth (locus YDL040C, strain nat1, stronger effect = lower value): 1.01 | normalized growth (locus YDL074C, strain BRE1, stronger effect = lower value): 0.797 | normalized growth (locus YDL101C, strain DUN1, stronger effect = lower value): 0.945 | normalized growth (locus YDL134C, strain PPH21, stronger effect = lower value): 0.987 | normalized growth (locus YDL185W, strain tfp1, stronger effect = lower value): 0.927 | normalized growth (locus YDL192W, strain arf1, stronger effect = lower value): 0.919 | normalized growth (locus YDR001C, strain nth1, stronger effect = lower value): 1 | normalized growth (locus YDR069C, strain doa4, stronger effect = lower value): 1 | normalized growth (locus YDR101C, strain arx1, stronger effect = lower value): 0.969 | normalized growth (locus YDR137W, strain rgp1, stronger effect = lower value): 0.939 | normalized growth (locus YDR150W, strain NUM1, stronger effect = lower value): 0.969 | normalized growth (locus YDR159W, strain sac3, stronger effect = lower value): 1.02 | normalized growth (locus YDR162C, strain NBP2, stronger effect = lower value): 0.665 (active) | normalized growth (locus YDR195W, strain ref2): 1.06 | normalized growth (locus YDR297W, strain sur2, stronger effect = lower value): 1.01 | normalized growth (locus YDR318W, strain mcm21, stronger effect = lower value): 0.971 | normalized growth (locus YDR334W, strain swr1, stronger effect = lower value): 1.01 | normalized growth (locus YDR335W, strain msn5, stronger effect = lower value): 1.02 | normalized growth (locus YDR388W, stronger effect = lower value): 0.977 | normalized growth (locus YDR392W, strain spt3, stronger effect = lower value): 0.977 | normalized growth (locus YDR502C, strain sam2, stronger effect = lower value): 0.955 | normalized growth (locus YEL003W, strain gim4, stronger effect = lower value): 1.01 | normalized growth (locus YEL037C, strain rad23, stronger effect = lower value): 1 | normalized growth (locus YEL061C, strain CIN8 (second series), stronger effect = lower value): 1.01 | normalized growth (locus YEL061C, strain CIN8, stronger effect = lower value): 0.989 | normalized growth (locus YER015W, strain faa2, stronger effect = lower value): 1 | normalized growth (locus YER016W, strain bim1, stronger effect = lower value): 1.01 | normalized growth (locus YER110C, stronger effect = lower value): 0.966 | normalized growth (locus YER111C, strain swi4, stronger effect = lower value): 1.02 | normalized growth (locus YER155C, strain BEM2 (second series), stronger effect = lower value): 1.03 | normalized growth (locus YER155C, strain BEM2, stronger effect = lower value): 1 | normalized growth (locus YER167W, strain BCK2, stronger effect = lower value): 0.992 | normalized growth (locus YFR010W, strain ubp6, stronger effect = lower value): 1.01 | normalized growth (locus YGL078C, strain dbp3, stronger effect = lower value): 0.984 | normalized growth (locus YGL086W, strain mad1, stronger effect = lower value): 0.953 | normalized growth (locus YGL167C, strain pmr1, stronger effect = lower value): 0.987 | normalized growth (locus YGL173C, strain kem1, stronger effect = lower value): 1.01 | normalized growth (locus YGL227W, strain vid30, stronger effect = lower value): 1.01 | normalized growth (locus YGL240W, strain doc1, stronger effect = lower value): 1.03 | normalized growth (locus YGL248W, strain PDE1, stronger effect = lower value): 0.93 | normalized growth (locus YGL253W, strain hxk2, stronger effect = lower value): 1.01 | normalized growth (locus YGR078C, strain PAC10, stronger effect = lower value): 0.922 | normalized growth (locus YGR135W, strain pre9, stronger effect = lower value): 0.978 | normalized growth (locus YGR252W, strain gcn5, stronger effect = lower value): 0.921 | normalized growth (locus YHR013C, strain ard1, stronger effect = lower value): 1.06 | normalized growth (locus YHR027C, strain rpn1, stronger effect = lower value): 1 | normalized growth (locus YHR030C, strain SLT2, stronger effect = lower value): 0.878 (active) | normalized growth (locus YHR079C, strain IRE1 (second series), stronger effect = lower value): 0.97 | normalized growth (locus YHR094C, strain hxt1, stronger effect = lower value): 0.982 | normalized growth (locus YHR129C, strain ARP1, stronger effect = lower value): 0.97 | normalized growth (locus YHR142W, strain chs7, stronger effect = lower value): 0.995 | normalized growth (locus YHR200W, strain rpn10, stronger effect = lower value): 0.963 | normalized growth (locus YIL066C, strain RNR3, stronger effect = lower value): 0.965 | normalized growth (locus YIL073C, strain SPO22, stronger effect = lower value): 0.846 | normalized growth (locus YIL125W, strain kgd1, stronger effect = lower value): 0.984 | normalized growth (locus YIR030C, strain dcg1, stronger effect = lower value): 0.98 | normalized growth (locus YJL092W, strain hpr5, stronger effect = lower value): 1.01 | normalized growth (locus YJL095W, strain BCK1 (second series), stronger effect = lower value): 1.01 | normalized growth (locus YJL095W, strain BCK1, stronger effect = lower value): 0.9 | normalized growth (locus YJL115W, strain asf1, stronger effect = lower value): 1.02 | normalized growth (locus YJL129C, strain trk1, stronger effect = lower value): 0.974 | normalized growth (locus YJL134W, strain LCB3, stronger effect = lower value): 0.983 | normalized growth (locus YJL154C, strain vps35, stronger effect = lower value): 1.02 | normalized growth (locus YJL164C, strain tpk1, stronger effect = lower value): 0.999 | normalized growth (locus YJL166W, strain qcr8, stronger effect = lower value): 1.02 | normalized growth (locus YJL168C, strain set2, stronger effect = lower value): 0.984
